Compound activity: PubChem BioAssay, National Center for Advancing Translational Sciences (NCATS)
HP1b binding inh: HP1-beta chromodomain-methylated histone interaction inhibition | AlphaScreen HP1-beta / biotin-H3K9me3 peptide binding | Potency, µM (doses to about 114 µM), for inactives: top-dose activity change, negative = inhibition, hits mostly inhibitors | 390,000 compounds, 0.56% hits; note: nearly all actives have a fitted effect of over 70% in size
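HP1-beta protein (50 nM final) preincubated 30 min at room temperature with biotinylated H3(1-18)K9me3 peptide (50 nM) in PBS pH 7.4, 0.01% Tween-20, then compound added for 30 min. AlphaScreen streptavidin donor/nickel chelate acceptor beads (10 ug/mL final), 30 min dark, luminescence read.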
G9a block: G9a (human) methyltransferase inhibition | Potency, µM (highest dose often 102 µM), for the others: at the highest dose activity, negative = inhibition, hits mostly inhibitors | G9a H3K9 monomethylation, AlphaScreen, 2 h | 350,000 compounds, 8.8% hits | Q96KQ7; note: % is set by controls: 0 for no effect and ±100 for the full control effect; nearly all actives have a fitted effect of over 75% in size
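Compounds were preincubated with 20 nM G9a for 15 min, after which biotinylated H3K9 peptide (500 nM) and SAM (20 uM) started a 2 h room-temperature reaction. Monomethylated product was quantified by antibody-based AlphaScreen chemiluminescence.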
BAZ2B inh: blocks human BAZ2B | 360,000 compounds, 4.4% hits | Q9UIF8 | Potency, µM (titrated, usually from 114 µM), for inactives: top-dose activity change, negative = inhibition, actives largely listed as inhibitors | AlphaScreen BAZ2B-H3K14Ac peptide displacement; note: % is set by controls: 0 for no effect and ±100 for the full control effect; nearly all actives have a fitted effect of over 60% in size
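In this displacement format the biotinylated H3(5-23) peptide acetylated at Lys14 serves as ligand at 50 nM, with BAZ2B at 50 nM in PBS pH 7.4 containing 0.01% Tween-20. Donor and acceptor beads are 10 ug/mL final.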
Sfp inh: Sfp phosphopantetheinyl transferase inhibition; Q9F4F7; Biochemical Sfp PPTase activity, qHTS; Potency, µM, without a hit: largest response in the series, negative = inhibition, actives largely listed as inhibitors; 310,000 compounds, 3.5% hits; AID 1490;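 note: the enzyme is Sfp with the accession as filed and its product quenches rhodamine fluorescence; 0% = enzyme reaction without inhibitor and -100% = no enzyme wells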
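Compounds were incubated with enzyme (final 15 nM) for 15 min at room temperature before substrate addition started the reaction. Fluorescence at 525 nm excitation, 598 nm emission was recorded immediately and after 30 minutes.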
L3MBTL1 block: inhibitors of human L3MBTL1; Q9Y468; AlphaScreen L3MBTL1–H3K9me1 peptide binding; Potency, µM (doses to about 57.1 µM), for inactives: at the highest dose activity, negative = inhibition, hits mostly inhibitors; 230,000 compounds, 0.66% hits; note: % is set by controls: 0 for no effect and ±100 for the full control effect; nearly all actives have a fitted effect of over 60% in size
Target sequence (Q9Y468 whole entry, looked up): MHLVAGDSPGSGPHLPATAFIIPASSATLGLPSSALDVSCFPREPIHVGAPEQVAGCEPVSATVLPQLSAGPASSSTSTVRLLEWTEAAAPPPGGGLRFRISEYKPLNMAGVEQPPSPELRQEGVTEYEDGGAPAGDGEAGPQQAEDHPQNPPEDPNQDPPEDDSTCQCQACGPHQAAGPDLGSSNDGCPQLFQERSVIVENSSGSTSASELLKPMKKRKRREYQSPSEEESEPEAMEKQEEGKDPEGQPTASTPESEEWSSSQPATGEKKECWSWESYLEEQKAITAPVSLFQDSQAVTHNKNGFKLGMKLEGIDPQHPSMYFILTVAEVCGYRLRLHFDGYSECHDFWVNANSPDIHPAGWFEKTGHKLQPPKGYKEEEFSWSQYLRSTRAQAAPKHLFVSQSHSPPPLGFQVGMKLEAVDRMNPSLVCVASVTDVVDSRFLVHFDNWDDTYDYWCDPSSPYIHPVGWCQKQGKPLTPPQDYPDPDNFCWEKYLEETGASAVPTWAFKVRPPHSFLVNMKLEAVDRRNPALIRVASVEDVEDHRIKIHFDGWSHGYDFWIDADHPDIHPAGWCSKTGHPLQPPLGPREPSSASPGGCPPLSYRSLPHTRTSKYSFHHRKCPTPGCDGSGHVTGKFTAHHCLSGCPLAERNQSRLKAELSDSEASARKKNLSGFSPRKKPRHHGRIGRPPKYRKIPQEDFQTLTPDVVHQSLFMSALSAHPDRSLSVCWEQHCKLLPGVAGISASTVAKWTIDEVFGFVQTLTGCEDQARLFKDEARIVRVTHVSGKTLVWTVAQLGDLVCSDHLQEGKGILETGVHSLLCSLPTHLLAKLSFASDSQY
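First, the protein-peptide complex forms for 30 min at room temperature (L3MBTL1 50 nM, biotinylated H3K9me1 peptide 75 nM). Next, compounds are pin-transferred and incubated 30 min. Finally, AlphaScreen beads are added and read after 30 min.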
JMJD2A Tudor: inhibitors of human JMJD2A Tudor domain; O75164; AlphaScreen JMJD2A-Tudor / H3K4me3 peptide binding; Potency, µM (top dose mostly 114 µM), for the others: top-dose activity change, negative = inhibition, actives largely listed as inhibitors; 390,000 compounds, 4.4% hits; AID 504339; note: % is set by controls: 0 for no effect and ±100 for the full control effect; nearly all actives have a fitted effect of over 50% in size
* hit, by the source's call; ? = inconclusive; · = no result given; [ ] = remark or other dose. Only some compounds are listed: those with a hit (about 12% of all), similar ones and a draw of the others. Calls come from the whole dose curve; as a rule, active = well fitted curve in the direction sought with a large enough effect; inconclusive = small, poorly fitted or top-dose-only effect, or another doubt; inactive = no such curve, though single readings can be large; an effect the other way counts as inactive or inconclusive. Potency is the fitted concentration of half-maximal effect.

SMILES	HP1b binding inh	G9a block	BAZ2B inh	Sfp inh	L3MBTL1 block	JMJD2A Tudor
COC(=O)C1=C(C)NC(=S)NC1c1ccc(-c2cccc(Cl)c2)o1 (centres undefined)	50.4%	10µM*	?	7.08µM*	-15.3%	3.1%
O=C(NCC(c1cccnc1)N1CCN(Cc2ccccc2)CC1)C(=O)Nc1cccc(F)c1 (centres undefined)	37.2%	-11.1%[59 µM]	-3.9%	·	·	-8.2%
CN1C(=O)/C(=C/c2cc(N=Nc3ccccc3)ccc2O)SC1=S	?	8.91µM*	2.24µM*	-6.1%	-7.1%	5.01µM*
Cn1cccc1Cc1nnc(SCC(=O)Nc2ccccc2F)n1CCc1ccccc1	-11.1%	44.7µM*	?	-11.1%	?	?
Cc1ccc(S(=O)(=O)N2CCOCC2)cc1NC(=O)CN1CCN(C)CC1	14.0%	-3.3%[59 µM]	0.4%	·	5.2%	-14.6%
Cc1ccc(CCNC(=O)C2CCN(S(=O)(=O)N3CCOCC3)CC2)cc1	?	10.0%	-3.9%	5.0%	·	28.2µM*
COC(=O)C1=C(C)N(Cc2ccccc2)C(=NCc2ccc(OC)cc2)N[C@H]1c1ccc(Br)cc1	·	·	10.3%	1.7%	·	·
COc1ccc(Br)cc1S(=O)(=O)NNC(=O)c1c(C)nc2ccccn12	19.6%	79.4µM*	-20.4%	2.2%	2.5%	-5.3%[11.4 µM]
O=C(Nc1ccncc1)c1cncc(Br)c1	31.6%	?	-28.6%	-3.1%	-8.1%	-19.6%
Cc1ccc(-n2cc(CNCCN3CCOC3=O)c(-c3ccc(F)cc3)n2)cc1	-5.0%	-1.4%	-23.7%	?	-18.0%	-30.5%
Cc1ccc(SCC(=O)Nc2ccc(N3CCOCC3)cc2)cc1	13.2%	-27.2%	-19.9%	15.7%	-11.0%	-7.4%
COc1ccc(C(O)Cn2ccsc2=NC(C)=O)cc1 (centres undefined)	48.0%	50.1µM*	-29.0%	-11.2%	·	-3.2%
COc1ccc2c(c1)CC/C(=C\c1ccc(OC)c(Cn3cccn3)c1)C2=O	-7.7%	?	-34.2%	44.7µM*	·	-31.1%
CCCOC(=O)Nc1nc2ccccc2o1	9.7%	50.1µM*	79.4µM*	8.9%	-1.8%	?
COC(=O)c1ccccc1NC(=O)CN1C(=O)COc2ccccc21	29.2%	3.0%[59 µM]	-10.4%	·	·	-7.1%
CCOC(=O)C1CCCN(C(=O)COC(=O)c2ccc(C#N)cc2)C1 (centres undefined)	21.8%	?	-8.6%	-5.2%	12.2%	8.1%
CC(C)(C)S(=O)(=O)/C(C#N)=N/Nc1ccc(S(C)(=O)=O)cc1	2.8%	-43.9%	-15.0%	4.8%	·	-4.5%[11.4 µM]
Cc1cc(C)c(Cn2cnc3ccccc32)c(C)c1	36.6%	44.7µM*	-16.6%	5.7%	2.1%	-9.8%
CCCN(CCO)Cc1ccc(F)c(Br)c1	?	15.8µM*	79.4µM*	-20.4%	1.2%	14.1µM*
S=c1[nH]nc(CCc2nc3ccccc3[nH]2)n1-c1ccccc1	15.6%	?	-10.7%	?	9.6%	-93.7%
COc1ccc(Cl)cc1NC(=O)N1CCC2(CC1)Oc1ccccc1C(=O)N2Cc1ccc(F)cc1	39.2%	5.7%[59 µM]	1.3%	·	·	-11.3%
COc1ccc(-c2c(O)c3cc(O)cc(O)c3oc2=O)cc1	·	·	·	12.6%	·	·
O=C1Nc2ccccc2/C1=C\C(=O)c1ccccc1	-14.7%	25.1µM*	-26.1%	?	·	?
CCOC(=O)c1cccc(Nc2c3c(nc4ccccc24)CCC3)c1	25.8%	-38.5%[59 µM]	·	·	·	-25.3%
C=CCOc1ccc(CNc2ccc3[nH]c(=O)[nH]c3c2)cc1OC	6.2%	44.7µM*	-27.3%	4.6%	-8.1%	-11.3%
SMILES	HP1b binding inh	G9a block	BAZ2B inh	Sfp inh	L3MBTL1 block	JMJD2A Tudor
CCn1c(C)cc(/C=C2\NC(=O)N(Cc3ccccc3)C2=O)c1C	7.1%	12.6µM*	-32.0%	-2.1%	·	89.1µM*
O=[N+]([O-])c1ccc(O)c2cccnc12	?	?	?	-2.9%	·	-20.4%
CCOC(=O)c1sc2nc3c(SCC(=O)O)cc(C(=O)c4ccccc4O)cn3c(=O)c2c1C	?	31.6µM*	15.8µM*	0.9%	?	10µM*
COc1ccc(C(=S)N2CCOCC2)cc1OC(=O)c1cccc([N+](=O)[O-])c1	-4.1%	-2.4%	-2.8%	19.6%	-1.8%	?
COc1ccc(C2Nc3ccccc3C(=O)N2c2cccc3ccccc23)cc1COc1c(C)cccc1C (centres undefined)	16.7%[57 µM]	·	·	·	·	-25.4%[57.1 µM]
CC(C)(C)C1CCc2c(sc(NC(=O)c3noc4c3CCCC4)c2C#N)C1 (centres undefined)	-4.9%	7.08µM*	-0.6%	·	·	-2.4%
CC(=O)Nc1ccn(C2CC3OCC(NC(=O)C(NC(=O)OC(C)(C)C)C(C)OCc4ccccc4)C3O2)c(=O)n1 (centres undefined)	11.0%	·	·	7.8%	·	-13.8%
O=C(NC(=S)NCCN1CCOCC1)c1ccccc1Cl	18.6%	2.0%[59 µM]	-2.1%	19.8%	4.7%	3.0%
COc1cccc(NS(=O)(=O)c2ccc3c(c2)C2C=CCC2C(c2ccc(C(=O)O)cc2)N3)c1 (centres undefined)	?	7.94µM*	44.7µM*	31.6µM*	10µM*	44.7µM*
CCOC(=O)N/N=C/c1cc(C)n(-c2cccc3ccccc23)c1C	?	4.47µM*	?	1.1%	-3.4%	-42.2%
COc1ccccc1NC(=S)NC(=O)c1ccc(-c2ccc(Cl)cc2)o1	10.7%	-5.0%	9.8%[57.1 µM]	17.8µM*	-2.6%	-22.1%
CCOC(=O)c1sc(NC(=O)c2cc(-c3cccc(O)c3)on2)c(C(=O)OCC)c1C	51.6%	-4.0%	3.7%	9.6%	7.7%	-17.0%
C=CCn1c(C)nnc1SCC(=O)Nc1oc(C)c2c(C)n[nH]c(=O)c12	36.6%	31.6µM*	25.4%	·	3.9%	-3.4%
CCN(CC)S(=O)(=O)c1ccc(NCc2ccccn2)nc1	13.1%	28.2µM*	?	4.8%	·	70.8µM*
CCOC(=O)c1c(C)[nH]c(C(=O)CSc2nnc(Nc3ccccc3F)s2)c1C	17.7%	17.8µM*	-37.4%	?	-9.1%	-24.2%
CC(OCCN1CCCC1)(c1ccc(F)cc1)c1ccc(F)cc1	23.3%	8.3%[59 µM]	-2.7%	4.4%	-4.1%	89.1µM*
COc1ccc(OCC(O)CN2CCN(CC(O)COc3ccc(OC)cc3)CC2)cc1 (centres undefined)	16.2%	-10.8%	-4.7%	8.7%	0.1%	-17.3%
